Screening data from PubChem BioAssay.
A selection: hits, their analogues and other compounds. The true share with any hit is near 0.5%.
Tat transport = E. coli Tat export inhibitors, primary screen, MC4100, TorA-mCherry reporter, fluorescence, single point. inhibition, % at 10 µM. 340,000 tested, 0.036% active. AID 488895, 2010;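 active = mean replicate inhibition at least 50% and at least half of replicates individually reaching 50%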;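 also: exported cargo escapes ClpAP degradation while cytoplasmic cargo is degraded and loses fluorescence; 0% = median of neutral control wells and 100% = median of NaSCN control wells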
E coli growth-1 = E. coli growth inhibition, primary screen, OD600; Escherichia coli growth, 23 h; active compounds read low; OD600 absorbance (test concentration not listed); 330,000 tested, 0.21% active; AID 1053175, 2014;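 active = OD600 absorbance below the run mean of sample wells minus 3.6 SD, in any replicate, cut at about 0.56 in these data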
phage Ecoli inh = growth loss of phage-infected E. coli, primary screen, RecBCD inhibitor project, absorbance, with phage, HTS; inhibition, % at 11.9 µM; 360,000 tested, 0.26% active; in the data active = inhibition above about 11%
E coli growth-2 = E. coli V3065 growth inhibition, primary screen, counter-screen for AddAB inhibitor project, absorbance, OD600. 18 h. inhibition, % at 11.9 µM. 330,000 tested, 0.27% active;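 active = inhibition above the campaign's mean inhibition across all tested compounds plus 3 SD, cut at about 9.9% in these data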;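 also: uninfected addAB+ strain grown without phage in ampicillin broth; 0% = DMSO wells and 100% = ciprofloxacin 0.95 µg/ml wells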
AddAB inh = growth inhibition of E. coli expressing H. pylori AddAB, primary screen, AddAB inhibitor project, absorbance; inhibition, % at 11.9 µM; 330,000 tested, 0.29% active; AID 435030, 2010; in the data active = inhibition above about 12%;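 also: 0% = vehicle wells of infected cells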
Active calls of the source: *; i = inactive; · = no result given.

SMILES	Tat transport	E coli growth-1	phage Ecoli inh	E coli growth-2	AddAB inh
CC1c2cccc(O)c2C(O)=C2C(=O)[C@]3(O)C(O)=C(C(N)=O)C(=O)C(N(C)C)C3C(O)C21 (stereo partly drawn)	·	0.0645*	·	·	·
Cc1ccc2c(c1)N(C)/C(=C/c1cccc[n+]1C)S2	0.4	0.527*	-0.1	-2.1	1.5
CC(=O)Nc1ccc(C)cc1	7.2	0.685	1.2	0.9	1.4
O=C(NN=C/C(Br)=C/c1ccccc1)c1ccncc1	·	0.461*	·	·	·
CCC[C@@H](CN1CCC[C@H]1CN1C(N)=NC[C@@H]1Cc1ccccc1)N1C[C@@H]([C@H](C)CC)N(CCc2ccc(Cl)c(Cl)c2)C1=N	0.1	·	·	2.6	7.3
COc1ccc(C(=O)NN(c2ccccc2)c2ccccc2)cc1	-5.6	0.713	0.8	-1.5	0.8
Cc1nc2ccc(N)cc2c(=O)n1Cc1ccc(Cl)cc1	14.8	0.694	4.1	-0.7	1.9
CCN1/C(=C/C=C/c2oc3ccc4ccccc4c3[n+]2CC)Oc2ccc3ccccc3c21	·	0.685	·	11.0*	10.6
O=C(CN1C(=O)NC(CCc2ccccc2)C1=O)Nc1ccccc1C(F)(F)F (stereo not drawn)	-5.3	0.664	0.3	0.9	2.0
O=C(Nc1cccc([N+](=O)[O-])c1)c1cccc(C(=O)Nc2cccc([N+](=O)[O-])c2)c1	-3.9	·	1.5	-2.9	-2.4
C[C@@H](CN1CCC[C@H]1CN1C(N)=NC[C@@H]1Cc1ccccc1)N1C[C@@H](Cc2ccccc2)N(CCc2ccc(Cl)c(Cl)c2)C1=N	65.8*	·	·	6.0	7.3
FC(F)(F)c1cccc(NC(=S)NC2CCCC2)c1	1.3	0.619	8.3	3.3	6.2
Cc1cc(C(C#N)c2ccc(Cl)cc2)c(Cl)cc1NC(=O)c1cc(I)cc(I)c1O (stereo not drawn)	-8.9	·	4.9	11.0*	8.4
CCOc1cccc(/C=N/NC(=S)Nc2ccccc2[N+](=O)[O-])c1O	-16.1	·	10.9*	8.9	11.8
COc1ccc(CN2CCOCC2)c(C)c1C	-11.2	0.676	2.8	-2.4	2.0
O=C(C1=C[C@H](c2ccccc2)C[C@H](OCc2ccc(CO)cc2)O1)N1CCOCC1	-1.7	0.647*	1.4	1.2	1.1
CC[C@@H](C)[C@@H]1CN([C@@H](CN2CCC[C@H]2CN2C(N)=NC[C@H]2CC(C)C)C(C)C)C(=N)N1CCc1ccc(Cl)c(Cl)c1	31.1	0.127*	4.6	5.9	8.1
CCn1cc(C(=O)OCC(=O)NCc2ccccc2Cl)c(=O)c2ccc(C)nc21	-0.5	0.512*	1.4	2.7	0.3
COc1ccc(NC(=O)Nc2cccc([N+](=O)[O-])c2)cc1Cl	1.7	0.524*	5.8	-0.9	1.9
CC[N+](C)(CC)CCCC(=NO)C(O)(c1ccccc1)c1ccccc1	·	0.663	·	·	·
NC1=NCC(Cc2ccc(O)cc2)N1CCCCC1CCCCC1 (stereo not drawn)	·	0.45*	·	·	·
CC(=O)NCc1ccc(C(=O)CCl)s1	-26.1	0.489*	4.0	-2.5	2.9
C/C(NC(=O)c1ccccc1F)=C1\C(=O)C[C@@H]2[C@H]1C2(C)C	-0.9	0.736	-0.2	1.1	3.2
CCCOc1ccc(C=NNC(=S)Nc2ccccc2[N+](=O)[O-])c(O)c1	·	0.704	·	·	·
CCCCCCCCCCCCCCCC[n+]1ccc(/C=N/O)cc1	-12.5	·	2.6	0.4	0.3
SMILES	Tat transport	E coli growth-1	phage Ecoli inh	E coli growth-2	AddAB inh
Cc1c(NC(=O)COc2ccc3ccccc3c2)c(=O)n(-c2ccccc2)n1C	·	0.521*	1.6	2.3	1.6
Cc1c2ccncc2cc2c1[nH]c1ccccc12	4.1	0.414*	4.4	·	·
C[C@H]1COc2c(C3(N)CC3)c(F)cc3c(=O)c(C(=O)O)cn1c23	·	·	·	101.6*	100.3*
CC(=NNC(N)=S)c1ccc(Br)s1	·	0.616	·	·	·
O=C(c1ccc(CNc2c(N3CCCC3)c(=O)c2=O)cc1)N1CCN(C2CCCCC2)CC1	8.1	0.699	1.6	-0.3	0.7
Oc1c(Br)cc(Br)cc1/C=N/NC(=S)N[C@H]1CC2C=CC1C2 (stereo partly drawn)	-8.8	·	9.1	10.1*	11.7
O=C(NNc1ccc(Cl)cc1)c1sccc1Cl	3.8	0.498*	1.2	1.9	-0.2
CC(C)CC(C(=O)O)N1C(=O)C2C3CC(C2C1=O)C1C(c2ccccc2)c2sc(=O)[nH]c2SC31 (stereo not drawn)	-7.7	0.506*	4.8	0.8	3.8
COc1ccc(NC(=O)CCNC(=O)c2ccco2)cc1OC	-3.0	0.692	5.0	4.5	5.9
COC(=O)c1ccc(C=NOCC(=O)Nc2cc(F)ccc2F)cc1	·	0.526*	·	·	·
COC1OC2O[C@@]3(C)CCC4C(C)CCC(C1C)[C@@]24OO3 (stereo partly drawn)	·	0.357*	·	·	·
Cc1ccc(S(=O)(=O)N2CC(=O)NC(=O)C2)cc1	-2.9	0.685	1.9	2.1	4.5
COc1cccc(CN(C)CC(=O)NNC(=O)c2ccc(Cl)cc2)c1	15.8	·	1.0	-0.3	4.2
O=C(Nc1cccc(S(=O)(=O)N2CCCCC2)c1)c1cc([N+](=O)[O-])ccc1N1CCOCC1	1.9	0.704	1.2	-0.7	-1.7
O=C(OC[C@H]1O[C@@H](OC(=O)c2cc(O)c(O)c(OC(=O)c3cc(O)c(O)c(O)c3)c2)[C@H](OC(=O)c2cc(O)c(O)c(OC(=O)c3cc(O)c(O)c(O)c3)c2)[C@@H](OC(=O)c2cc(O)c(O)c(OC(=O)c3cc(O)c(O)c(O)c3)c2)[C@@H]1OC(=O)c1cc(O)c(O)c(OC(=O)c2cc(O)c(O)c(O)c2)c1)c1cc(O)c(O)c(OC(=O)c2cc(O)c(O)c(O)c2)c1	·	·	·	30.2*	27.6*
C=Cn1cc[n+](CC(=O)c2ccc(-c3ccccc3)cc2)c1	2.5	0.68	5.6	13.0*	11.2
Cc1cc(C)c(S(=O)(=O)NN=Cc2ccc([N+](=O)[O-])o2)c(C)c1	·	0.506*	·	·	·
O=S(=O)(c1ccccc1)c1nc(-c2cccs2)oc1NCc1cccnc1	0.6	0.676	2.3	0.9	-0.8
COc1ccc(CNC(=O)c2ccc(C)o2)cc1	-15.8	0.623	8.8	10.2*	9.4
O=C(NN=Cc1cn(-c2ccccc2)nc1-c1cccnc1)c1ccc(F)cc1	·	0.649	·	·	·
O=C(COc1ccccc1)NC1C(=O)N2C(C(=O)O)=C(Cl)CSC12 (stereo not drawn)	0.5	0.689	1.2	2.2	3.4
CCOc1ccc(CN2C(=O)c3ccccc3C2C(=O)NC(C)CC)cc1OC (stereo not drawn)	4.3	0.651	3.3	0.5	-0.7
CC(C)CC1CN=C(N)N1CC1CCCN1CC(C)N1CC(Cc2ccccc2)N(CCc2ccc(Cl)c(Cl)c2)C1=N (stereo not drawn)	·	0.197*	·	·	·
Cc1ccc(C)c(CN2C(=O)c3ccccc3S(=O)c3ccc(C(=O)NCCCN4CCCC4)cc32)c1 (stereo not drawn)	6.6	0.683	1.4	-0.7	2.9
Cc1ccc(C(C)C)c(OCCCn2ccnc2C)c1	6.6	0.606	2.1	-1.2	-0.8
SMILES	Tat transport	E coli growth-1	phage Ecoli inh	E coli growth-2	AddAB inh
CCCOc1ccc(C(=O)NNC(=S)NC(=O)c2ccco2)cc1	-3.4	0.551	3.5	1.5	3.8
Cc1c(-n2c(SCC(C)C)nc3ccccc3c2=O)c(=O)n(-c2ccccc2)n1C	-1.3	0.391*	0.4	-0.3	-1.9
Cc1nc(C)c(C(=O)OCC(=O)NCCc2ccc(S(N)(=O)=O)cc2)s1	-0.3	0.656	6.5	1.2	4.3
NC(N)=NN=Cc1ccc(OCc2ccccc2)c(OCc2ccccc2)c1	·	0.069*	·	·	·
Cc1ccc(/C=N/NC(=O)C2(C)CC2(Br)Br)cc1 (stereo not drawn)	2.7	·	1.5	2.5	-0.2
Cc1ccc(Nc2c(-c3ccccn3)nc3ccc(C)cn23)cc1	-3.8	0.459*	4.5	7.5	9.0
O=C(NNc1ccc(O)cc1)c1ccc(Br)cc1	-1.4	0.436*	9.9	5.9	6.7
CCOC(=O)N/N=C/C(Cl)=C/c1ccccc1	5.4	·	2.2	12.6*	9.3
